# PubChem BioAssay
# Test: small-molecule binders of probe aNOTCH2, primary screen, biochemical, small-molecule microarray, 635/667 nm fluorescence (AID 1121);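 note: score merges feature fluorescence read at 667 nm with its signal to noise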
# Conditions: higher = more signal
row,SMILES,composite z-score
1,COC(=O)[C@H](Cc1ccccc1)N1CC(/C=C/C2CC2)=C[C@@H]1[C@@H](O)Cc1ccccc1,-0.166
2,CCN(CC)c1ccc(N2CC=CC34O[C@@H]5/C=C\CCC(C)OC(=O)C5[C@H]3C(=O)N(CCO)[C@@H]4C2=O)cc1 (stereo partly specified),-0.132
3,Cc1ccc(S[C@]2(C(=O)NC3CC3)CC(=O)N(Cc3ccccc3Cl)[C@@H]2c2ccc(CO)cc2I)cc1,-0.0419
4,C[C@]1(C(=O)NCCN2CCOCC2)c2ccccc2C(=O)N(Cc2ccc(OC(F)(F)F)cc2)[C@H]1c1ccc(CO)cc1,-0.0966
5,C[C@H]1C2=C3C(CC[C@H]4C(OCc5ccc(F)cc5C(F)(F)F)OC[C@](C)([C@@H]34)N(C(=O)OC(C)(C)C)C2)C2COC(=O)OCC21 (stereo partly specified),0.183
6,COCCOC(=O)N1C(=O)[C@@]2(c3cc(C#CCNC(N)=O)ccc31)[C@H](C(=O)N1CCCCCCC1)[C@H]1C(=O)O[C@H](c3ccccc3)[C@H](c3ccccc3)N1[C@@H]2c1ccc(O)cc1,-0.0714
7,Cc1ccc(C(C)CC(O)C2C=CC3C(=O)N(c4ccccc4)C(=O)C3N2Nc2ccc(C(C)C)cc2)o1 (stereo unspecified),0.299
8,CC=CC(O)C1C=CC2C(=O)N(C)C(=O)C2N1Nc1ccc([N+](=O)[O-])cc1[N+](=O)[O-] (stereo unspecified),-0.0351
9,O=C(O)[C@]1(Cc2ccccc2)N=C(c2ccc(OCCCO)cc2)O[C@@H]1c1ccccc1,-0.14
10,[N-]=[N+]=NCc1ccccc1[C@H]1OC(c2ccc(OCCCO)cc2)=N[C@@]1(CCS(=O)(=O)c1ccccc1)C(N)=O,0.123
11,Cc1c(NC(=O)/C(C#N)=C/C=C/c2ccc(N(C)C)cc2)c(=O)n(-c2ccccc2)n1C,0.292
